Source: the supplement of paper PMC12636033
± gives the standard deviation of the averaged measurements. Whole data set: some 33,000 sequences, median “E-score (rank enrichment, -0.5 to 0.5)” near -0.0028, cut for the highest 2% near 0.23. The full list was thinned out, with the highest values kept by preference.

What follows are sequences tested on 2Sb-muMax20 (muMax20 with two 1,3-bis(methyl)benzene Cys staples, A13C/A17C and Q88C/A92C, C-terminal Lys) (assay: PBM 8-mer E-score (E-score (rank enrichment, -0.5 to 0.5)); higher = stronger preferential binding).
Method: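 Protein binding microarray (universal PBM chip covering all 10-mers in fixed probe flanks) with chemically synthesized human Max(13-93) bHLH-LZ analogs (not full-length Max) bearing noncanonical residues (hArg, Tha, Aib, Nle at 65) and aromatic Cys staples. Read-out per 8-mer (and its reverse complement): E-score (rank-based enrichment, -0.5 to 0.5) and Z-score of median probe intensity.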

Sequence	PBM 8-mer E-score
GGGAATAA	0.273 ± 0.024
ACGTGCAC	0.281 ± 0.028
ACCCCACT	0.293 ± 0.044
ACATGTAC	0.309 ± 0.014
GAAAGCAA	0.0699 ± 0.014
CCATTTTA	0.0822 ± 0.0077
AACCCCAA	0.331 ± 0.019
ATAACATC	0.211 ± 0.049
GCAGCCAA	-0.0475 ± 0.046
CGTCTAGA	-0.162 ± 0.029
CCCCCATA	0.0403 ± 0.02
GCGCGGGA	-0.038 ± 0.036
AGGCGCTA	-0.116 ± 0.03
AAGGCAGA	-0.0447 ± 0.097
GTATAAGA	0.212 ± 0.037
AAGACACA	0.0534 ± 0.033
TAAGGCTA	0.0712 ± 0.066
TGAAGTAA	0.1 ± 0.05
ACAAAACG	0.262 ± 0.006
GCCAATTA	0.127 ± 0.041
AAAGTTTA	0.249 ± 0.022
CAATTGCA	0.241 ± 0.03

Sequence	PBM 8-mer E-score
ACGCACAA	0.0307 ± 0.012
CATATGGC	0.142 ± 0.035
ACGTGAGC	0.0717 ± 0.062
CCTGTTTA	0.137 ± 0.0084
AGTCATTC	0.129 ± 0.077
AATAGTTG	0.256 ± 0.032
AGGGAAAG	0.06 ± 0.037
CCAAATGG	-0.0949 ± 0.091
AATGTAAA	0.211 ± 0.015
AACCGATA	-0.0929 ± 0.094
AATTTGGG	0.29 ± 0.015
CGGCTAAC	-0.13 ± 0.011
CACCCCTC	0.278 ± 0.026
AGTATTAT	-0.0141 ± 0.036
CTACAAAA	0.0645 ± 0.037
AGGAATGA	0.00801 ± 0.012
ATAGGTAA	0.0236 ± 0.0059
AAAACTGC	-0.0787 ± 0.029
AAACAAAC	0.0967 ± 0.0062
ATTCCCCA	0.345 ± 0.0051
TCCCCGAA	0.0276 ± 0.02
AGGCCACT	0.129 ± 0.0082

Sequence	PBM 8-mer E-score
ATCTCCAA	0.107 ± 0.026
CACGAGGA	-0.017 ± 0.031
ATTTGGGG	0.267 ± 0.0073
CGTAGCAA	-0.0306 ± 0.0061
AGGTACAA	0.0983 ± 0.038
ATGGCCAC	-0.0293 ± 0.011
ACATGTGC	0.167 ± 0.0089
ATACTACG	0.0847 ± 0.053
AGTGCATC	-0.00688 ± 0.015
ATAGGAGG	-0.0435 ± 0.015
AAAACTAA	0.132 ± 0.019
AAAGCTGC	0.108 ± 0.027
AGCGCCTG	-0.212 ± 0.01
GACCCACA	0.0373 ± 0.043
CACCCCTA	0.228 ± 0.018
AGTATAAT	0.24 ± 0.091
ACGTATGC	0.238 ± 0.066
GAAAGGAA	0.00148 ± 0.06
GATCATAA	0.278 ± 0.0031
GAGGACGA	-0.0985 ± 0.014
GGCTTCAC	-0.204 ± 0.1
GGAAATAC	-0.0227 ± 0.051

Sequence	PBM 8-mer E-score
CCTTCACG	-0.013 ± 0.075
ACGGCAGC	-0.302 ± 0.045
CAGCTCCG	-0.19 ± 0.065
TAGTTCGA	0.117 ± 0.065
CAGTATGA	0.103 ± 0.036
ATCGTCCG	-0.149 ± 0.027
ATATCCGC	-0.0334 ± 0.094
CTATTCAC	-0.0182 ± 0.015
ACACCGTA	0.0971 ± 0.049
CAATAATC	0.189 ± 0.047
ACAAGAAC	0.152 ± 0.045
ATATCCAT	0.137 ± 0.14
GGGGATAC	0.0267 ± 0.0099
GAAGTGCA	0.122 ± 0.077
GCACACAA	0.233 ± 0.012
CAGACACG	-0.0916 ± 0.036
CACAACAA	0.212 ± 0.0096
GGCGGGAA	0.0557 ± 0.014
GCGGGGGA	0.0111 ± 0.068
CCGATAGC	-0.195 ± 0.0074
AGTCGAAG	0.0391 ± 0.095
CCATTCCG	-0.0949 ± 0.02
